# HT1080NT lethal: kills 2HG-producing HT-1080-NT fibrosarcoma cells. hit rate 1.6% among 360,000. HT-1080-NT fibrosarcoma viability, CellTiter-Glo ATP luminescence, 48 h. AID 686970. Potency, µM (titrated, usually from 46.1 µM), actives largely listed as cytotoxic;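 note: NT is the 2HG producing partner of a matched IDH1 knockdown line; nearly all actives have a fitted effect of over 55% in size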
#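 Luminescent CellTiter-Glo readout after 48 hours of compound exposure at 37 degrees C defined viability of HT-1080-NT cells. Activity was normalized to DMSO wells and cell-free media wells; concentration-response curves were fitted and assigned curve classes.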
# HepG2 tox: counter-screen for TGF-b inhibitors: cytotoxicity in HepG2 cells. HepG2 CAGA-GFP viability, ATP luminescence, 18 h. Potency, µM (doses to about 46.1 µM), hits mostly cytotoxic. hit rate 0.76% among 410,000. AID 588856
#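 HepG2 CAGA-GFP cells (1000/well, DMEM with 1% FBS) received compound, then TGF-beta at 500 pg/mL final, and were incubated 18 hours at 37 degrees C. Viability was read by CellTiter-Glo luminescence. Media-only wells were set as complete cell-killing and DMSO as no toxicity.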
# TGFb inhibitor: blocks TGF-b signaling; HepG2 CAGA-GFP TGF-b/SMAD3 reporter, GFP fluorescence, 18 h; TGF-beta stimulated, 500 pg/mL final; Potency, µM (highest dose often 46.1 µM), usual class: inhibitors; hit rate 1.2% among 410,000; note: nearly all actives have a fitted effect of over 65% in size
#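 HEPG2 CAGA-GFP cells (1000/well, DMEM with 1% FBS) were pre-incubated 2 h at 37 degrees C, given compound by pin tool, then stimulated with TGF-beta at 500 pg/mL final for 18 h before per-cell GFP fluorescence imaging.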
# ATXN2 expr inh: ATXN2 expression inhibition | HEK-293 ATXN2-luciferase reporter, luminescence, 24 h | Potency, µM (top dose mostly 57 µM), most hits filed as inhibitors | hit rate 0.72% among 360,000; note: nearly all actives have a fitted effect of over 55% in size
#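 ATXN2-luciferase reporter cells (luciferase flanked by upstream and downstream ATXN2 gene portions) were treated 24 h at 37 °C with compounds at up to 57 uM. SteadyGlo luminescence gave expression; GF-AFC fluorescence gave viability.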
# S2 tox: reduces viability in counter-screen for ATXN expression inhibitors; S2 cells (HEK-293 line with an ATXN2-luciferase reporter) viability, CellTiter-Fluor protease fluorescence, 24 h; Potency, µM (doses to about 56.7 µM), most hits filed as cytotoxic; hit rate 0.49% among 400,000; AID 651635; note: nearly all actives have a fitted effect of over 40% in size
# HT1080 IDH1KD tx: toxicity to HT-1080 IDH1 knockdown cells (counter line); Potency, µM (top dose mostly 46.1 µM), usual class: cytotoxic; HT-1080 IDH1 knockdown viability, ATP luminescence, 48 h; hit rate 2% among 360,000
#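 IDH1KD HT-1080 cells, 750/well, RPMI + 5% FBS; compound pinned after 2 h settling; 48 h, 37 °C; CellTiter-Glo luminescence; % activity normalised to DMSO and no-cell wells; curves fitted, classed by r2 and efficacy.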
# Hits are given with their value; 0 = inactive; ? = inconclusive; - = no result given. An excerpt weighted towards active compounds, which were near 3.8% of everything screened. Calls come from the whole dose curve; as a rule, active = well fitted curve in the direction sought with a large enough effect; inconclusive = small, poorly fitted or top-dose-only effect, or another doubt; inactive = no such curve, though single readings can be large; an effect the other way counts as inactive or inconclusive.
SMILES,HT1080NT lethal,HepG2 tox,TGFb inhibitor,ATXN2 expr inh,S2 tox,HT1080 IDH1KD tx
OC[C@]1(O)OC[C@@H](O)[C@H](O)[C@@H]1O,-,-,-,0,0,-
Cc1cccc(Nc2nc(N)nc(-c3oc4ccccc4c3C)n2)c1,?,0,0,0,?,?
Cc1cccc(Cc2c(C)nc3c(-c4ccccc4)c(C)[nH]n3c2=O)c1,-,0,2.5µM,13µM,?,-
CCCC(CCC)C(N)=O,-,-,-,-,0,-
O=C(NN=C1c2ccccc2-c2ccccc21)c1ccccc1,0,0,0,0,0,0
CCCCCCCCCC[n+]1ccc(/C=C/c2ccc(N(C)C)cc2)c2ccccc21,-,0,?,-,-,-
O=C(CSc1nnc(-c2ccc(F)cc2)c2ccccc12)Nc1cccc(Cl)c1,0,0,0,0,?,0
COc1ccc(/C=C/C(=O)Nc2ccc3nc(N4CCCCC4)cc(C)c3c2)cc1OC,-,0,13µM,?,?,-
Cc1ccc(/C(O)=C/c2nc3ccccc3oc2=O)cc1,0,0,?,0,0,23µM
Cc1ccc(C(NC(=O)C(C)C)c2cc([N+](=O)[O-])c3cccnc3c2O)cc1 (stereo not drawn),?,0,0,?,0,14.6µM
O=C(Nc1ccc2c(c1)OCO2)C(=O)c1c[nH]c2ccccc12,?,0,0,-,?,?
COc1ccc(S(=O)(=O)N2CCN(C(=O)C3CCC3)CC2)cc1,0,0,0,0,0,0
Cc1noc(C)c1CSc1nc2ccccc2c(=O)n1-c1ccccc1,?,0,0,0,?,9.2µM
CCOc1ccc(C(=O)Nc2ccc(C(=O)OCc3cc(=O)n4c(C)csc4n3)cc2)cc1,-,0,22µM,-,-,-
CC(C)Cc1ccc(C(C)C(N)=NCCc2ccccc2)cc1 (stereo not drawn),16µM,18µM,?,?,?,18µM
COc1ccccc1C(=O)N[C@@H]1c2ccccc2C2(CCN(Cc3nccs3)CC2)[C@H]1OC,-,-,-,-,0,-
CC(=O)c1ccc(C(=O)N(CCCN(C)C)c2nc3c(C)c(C)ccc3s2)cc1,-,0,?,0,0,-
CN1CCCC(CC2Oc3ccccc3Sc3ccccc32)C1 (stereo not drawn),15µM,0,?,?,?,21µM
Cc1nn(-c2ccccc2)c(C)c1CC(=O)NCC1Cc2cc(-c3cncnc3)ccc2O1 (stereo not drawn),-,-,-,-,0,-
CN(C)c1cccc(-c2nnc(SCC(=O)NCc3ccco3)n2C)c1,-,0,0,-,-,-
CCc1ccc(NC(=O)c2ccc3c(c2)N(Cc2ccc(C)cc2)CCS3)cc1,-,0,0,0,0,-
N=c1c2c(-c3ccccc3)c(-c3ccccc3)n(Cc3ccco3)c2ncn1CCN1CCOCC1,?,0,?,?,?,?
C/C(=N\NC(=O)C(c1ccccc1)c1ccccc1)c1ccccn1,9.2µM,0,?,3.55µM,6.31µM,5.8µM
Cc1cnc2ccccc2c1/C=C/c1ccc(N(C)C)cc1,-,0,0,-,-,-
O=C(N/N=C/c1sc(N2CCOCC2)nc1-c1ccccc1)c1cccc(S(=O)(=O)N2CCOCC2)c1,3.7µM,0,0,-,0,?
SMILES,HT1080NT lethal,HepG2 tox,TGFb inhibitor,ATXN2 expr inh,S2 tox,HT1080 IDH1KD tx
Nc1nc(Cl)nc(N(c2ccccc2)c2ccccc2)n1,0,0,0,0,0,0
Cc1ccc(-n2nc(C)c3c(C)c(CCC(=O)Nc4ccc(CN5CCCC5)cc4)c(C)nc32)cc1,0,0,?,?,?,15µM
C/C(=N\NC(=O)c1cc(-c2ccncc2)nc2ccccc12)c1ccc(N2CCOCC2)cc1,20.6µM,0,0,-,0,10.3µM
COc1ccc(-c2cnc3c(NC=O)cc(-c4cccc(NS(C)(=O)=O)c4)cn23)cc1OC,2.31µM,0,?,?,?,4.61µM
COc1ccc(Nc2ncnc3c2nc2n3CCCC2)cc1Cl,-,0,?,-,-,-
N=C1SC(=Cc2ccc(-c3ccc4c(c3)C(=O)NC4=O)o2)C(=O)N1c1ccc(Br)cc1,-,-,-,0,-,-
O=C(c1ccc(S(=O)(=O)Cc2cc(F)ccc2F)c([N+](=O)[O-])c1)N1CCCCC1,0,0,?,0,?,0
COc1ccc(C2C(C#N)=C(N)Oc3cc(N)ccc32)cc1 (stereo not drawn),0,0,0,-,0,0
O=C1C2C3C=CC(C3)C2C(=O)N1/N=C/c1cn(Cc2ccccc2)c2ccccc12 (stereo not drawn),0,0,4.47µM,0,0,0
CC(C)c1ccccc1NC(=O)CN(c1ccccc1)S(=O)(=O)N(C)C,-,0,0,0,0,-
Cc1ccc(NC(=O)Cn2nnc(-c3ccccc3NC(=O)c3cccs3)n2)cc1,1.2µM,0,0,0,?,1.2µM
Cn1c(/C(C#N)=C/c2ccccc2Br)nc2ccccc21,-,0,-,-,-,-
COc1ccc(/C=N/Nc2nccnc2Cl)c(OC)c1,0,0,0,0,0,0
Cc1ccc(S(=O)(=O)Nc2ccc3c4c(cccc24)CC3)c(C)c1,21µM,0,?,0,0,10µM
Cc1cc(OCc2nc(N)nc(N)c2-c2ccc(Cl)c(Cl)c2)ccc1[N+](=O)[O-],?,0,?,?,0,0.82µM
COc1ccc(NC(=O)Nc2cc(NC(=O)Nc3ccc(OC)cc3)c(C)nc2C)cc1,0,0,0,0,0,0
Nc1ccc2c(c1)N1CCN=C1S2,0,0,0,0,0,0
CCN1C/C(=C\c2cccc([N+](=O)[O-])c2)C(=O)/C(=C/c2cccc([N+](=O)[O-])c2)C1,4.1µM,0,?,3.5µM,4.5µM,2.3µM
C(=C\c1nccc2ccccc12)/c1ccc(N2CCOCC2)cc1,-,0,0,-,-,-
CC1CC=CC2C1C(=O)N(Cc1ccccc1)C2c1ccc(F)c(/C=C/c2ccccc2)c1 (stereo not drawn),-,0,0,-,-,-
O=C(Nc1nc2c(s1)CN(Cc1ccccc1)CC2)C1CCC1,0,11µM,0,0,-,0
O=C(N/N=C/c1sc2ccccc2c1O)c1ccccc1,8.2µM,0,0,?,0,2.6µM
CC(C)N(C(=O)COC(=O)c1ccccc1C(=O)c1ccc(Cl)c([N+](=O)[O-])c1)C(C)C,18µM,0,0,?,0,21µM
COc1cccc(Nc2nc(N)nc(-c3oc4ccccc4c3C)n2)c1,10µM,0,?,0,?,7.9µM
Cn1cc(C2NC(=O)c3ccccc3N2)c2ccccc21 (stereo not drawn),4.6µM,0,0,0,?,8.2µM
CCOc1ccccc1NC(=O)CSc1nnc2[nH]c(=O)cc(-c3ccccc3)n12,-,0,0,-,-,-
COc1ccc(Nc2oc(-c3ccc(COc4ccccc4C)o3)nc2C#N)cc1,-,0,0,?,?,-

# Screening results (PubChem)
